Here are results for 100 compounds from PMC6919601, “Identification of Plasmodium dipeptidyl aminopeptidase allosteric inhibitors by high throughput screening” (PLoS ONE, 2019).

Out of some 110,000 compounds screened, about 230 (0.21%) showed an effect of 50% or more. The entries come from a sample that favours strong results as a whole.
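Also: 30 min substrate incubation versus DMSO and 10 µM JCP410 controls.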

The target of this test is DPAP1 (Plasmodium falciparum, UniProt Q8IIJ9). The experiment in a line: primary screen, percent inhibition; read by cleavage of a fluorogenic dipeptide substrate; higher = more effect of the substance. Set-up: species or system P. falciparum D10 trophozoite lysates; single well.
Sequence of DPAP1 (Q8IIJ9 whole entry, looked up): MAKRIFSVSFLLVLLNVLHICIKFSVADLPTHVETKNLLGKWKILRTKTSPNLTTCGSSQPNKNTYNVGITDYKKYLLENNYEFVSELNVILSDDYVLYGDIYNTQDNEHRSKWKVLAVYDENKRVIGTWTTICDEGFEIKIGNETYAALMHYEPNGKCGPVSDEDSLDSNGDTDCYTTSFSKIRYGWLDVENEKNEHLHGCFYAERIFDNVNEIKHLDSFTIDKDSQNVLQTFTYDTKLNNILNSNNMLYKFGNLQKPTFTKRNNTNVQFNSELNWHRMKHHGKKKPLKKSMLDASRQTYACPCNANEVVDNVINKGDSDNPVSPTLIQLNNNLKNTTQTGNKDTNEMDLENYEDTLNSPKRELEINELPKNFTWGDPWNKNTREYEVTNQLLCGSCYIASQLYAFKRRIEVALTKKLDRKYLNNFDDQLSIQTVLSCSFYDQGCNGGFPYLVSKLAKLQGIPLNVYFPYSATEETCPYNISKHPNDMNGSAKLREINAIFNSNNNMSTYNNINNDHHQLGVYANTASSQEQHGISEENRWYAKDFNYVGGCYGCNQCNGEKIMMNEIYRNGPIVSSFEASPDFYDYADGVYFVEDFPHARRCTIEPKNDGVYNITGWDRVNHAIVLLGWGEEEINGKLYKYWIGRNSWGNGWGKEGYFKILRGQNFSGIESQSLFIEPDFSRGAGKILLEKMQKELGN
Take `CCn1c(=S)[nH]c2sc3c(c2c1=O)CCCC3`: the “% Inhibition @ 10 uM” value is listed as 42.2%. As to `Cc1ccccc1C1CC(=O)N2CN(C3CCCCC3)CSC2=C1C#N` (stereo not shown), the “% Inhibition @ 10 uM” value was found to be 24%. Turning to `COc1ccc2cc3cc(C(=O)NCCN(C)C)oc3nc2c1`, the “% Inhibition @ 10 uM” value is listed as -1.54%.

For `Cc1ccc(-c2cc(C(=O)N3CCN(C(=O)c4ccco4)CC3)[nH]n2)c(C)c1`, the “% Inhibition @ 10 uM” value was determined as 2.62%. Turning to `CCCCNc1cc(O)c(CC(=O)Nc2ccccc2)c2cc(OC)c(OC)cc12`, the “% Inhibition @ 10 uM” value was 25.7%. The same measure for `Cc1nc2c3ccccc3n3c(CCCC(=O)NC4CCN(Cc5ccccc5)CC4)nnc3n2n1`: 2.04%. Next, `CCN(CC)C1=NC(C(F)(F)F)(C(F)(F)F)N=C(c2ccc(OC)cc2)O1`: -3.53%; `CN(Cc1ccccc1)C(=O)c1ccc(C(C)(C)C)cc1`: 8.01%; `CC(C)CCNC(=O)c1nnc(-c2ccccc2)o1`: -3.34%. For `NCCSc1nnc2c(n1)[nH]c1ccccc12`, the “% Inhibition @ 10 uM” value stood at 77.5%. On to `CCOC(=O)C1=C(CN2CCN(C)CC2)NC(=O)NC1c1cccc(OC)c1OC` (stereo not shown), for which the “% Inhibition @ 10 uM” value is given as 3.75%. In the case of `CC(C)Cc1c(C#N)c(N)nc(SCC(=O)c2ccc(-c3ccccc3)cc2)c1C#N`, the “% Inhibition @ 10 uM” value was 16.2%. With `COc1ccccc1S(=O)Cc1ccc(C(=O)NCCc2ccc(Cl)cc2)o1` (stereo not shown), the “% Inhibition @ 10 uM” value is reported as -4.96%. For the compound `Cc1cccc(NS(=O)(=O)c2ccccc2)n1`, the “% Inhibition @ 10 uM” value is recorded as -3.56%. With `CCSc1nc(=O)n(-c2ccccc2)c(C)c1C(C)=O`, the “% Inhibition @ 10 uM” value came out at -5.51%.

In the case of `CCOc1ccc(-c2cc(NC(=O)Cn3ncc4c(=O)oc5ccc(C)cc5c43)on2)cc1`, the “% Inhibition @ 10 uM” value is listed as -5.25%. For `COc1ccc(C2CC(=O)N3CN(Cc4ccccc4)CSC3=C2C#N)cc1OC` (stereo not shown), the “% Inhibition @ 10 uM” value is 6.73%. As to `COc1ccc(OC)c(C2CC(=O)N3CN(Cc4ccco4)CSC3=C2C#N)c1` (stereo not shown), the “% Inhibition @ 10 uM” value is on record as 6.87%. Next, `Cc1ccc(-c2noc(CCC(=O)NCc3ccc(F)cc3Cl)n2)cc1`: -0.999%; `Cc1sc(NC(=O)COc2ccc(Cl)cc2Cl)c(C#N)c1C`: 1.25%; `CCOC(=O)N1CCN(C(=O)Cc2cn(C)c3ccccc23)CC1`: 85.9%. As for `N#CC1=C(N)Oc2[nH]nc(-c3ccncc3)c2C1c1ccncc1` (stereo not shown), the “% Inhibition @ 10 uM” value is 3.92%. Regarding `CCn1c(C)cc(/C=C2\NC(=O)N(CC(=O)Nc3ccc(F)cc3)C2=O)c1C`, the “% Inhibition @ 10 uM” value was 0.528%.

With `N#Cc1c(C(F)(F)F)cc(-c2cccs2)nc1SCC(=O)N1CCOCC1`, the “% Inhibition @ 10 uM” value is on record as 72.6%.

In the case of `Cn1cc(CC(=O)NCc2ccccn2)c2ccccc21`, the “% Inhibition @ 10 uM” value is listed as 87.4%. `CCCCCOc1ccc(C2NC(C(=O)O)CS2)cc1` (stereo not shown): the “% Inhibition @ 10 uM” value was found to be -2.54%. As to `O=C(NCc1ccc(F)cc1)c1noc2c1COc1ccccc1-2`, the “% Inhibition @ 10 uM” value was found to be 69.7%. Regarding `Cc1cc(C)c2c(=O)n(CC(=O)NCCc3ccc(Cl)cc3)sc2n1`, the “% Inhibition @ 10 uM” value is reported as 15.6%. The same measure for `CCC(C(=O)Nc1nc2nc(C)cc(O)n2n1)c1ccccc1` (stereo not shown): 0.401%; for `CCCC(=O)n1nc2c3c(cccc31)C(=O)c1ccccc1-2`: -2.75%. As to `Cc1cccc(NC(=O)COc2ccc(C)cc2C)c1`, the “% Inhibition @ 10 uM” value was -2.32%. Next, `Sc1nnc2[nH]c3ccccc3c2n1`: 56.9%; `COc1ccccc1-n1c(CNC(=O)c2cccc(C)c2)nnc1SCC(=O)Nc1nccs1`: 2.12%.

For `C(=C\c1ccccc1)/CN1CCN(CCc2ccccc2)CC1`, the “% Inhibition @ 10 uM” value was 1.74%. Regarding `CCn1c2ccccc2c2nnc(S)nc21`, the “% Inhibition @ 10 uM” value is listed as 38%. Regarding `CCOc1ccc(C(=O)CCNCCC(=O)O)cc1`, the “% Inhibition @ 10 uM” value is recorded as 44.5%. In the case of `CN(c1ccc(C(=O)Nc2ccc(F)cc2)cc1)S(=O)(=O)c1ccccc1`, the “% Inhibition @ 10 uM” value is recorded as -7.56%. Next, `Cc1cccc(C(=O)Nc2ccc(S(=O)(=O)N3CCCCC3)cc2)c1`: -1.28%. As to `O=C(CCCC(=O)c1ccccc1)NC(c1ccccc1)c1ccccc1`, the “% Inhibition @ 10 uM” value is -1.46%. Next, `CCc1c(C)sc(NC(=O)Cc2ccc(OC)c(OC)c2)c1C(N)=O`: 16.2%; `N#Cc1c(C(F)(F)F)cc(-c2cccs2)nc1SCc1ccncc1`: 57.7%; `Cc1ccc(C(C)C)c(Oc2nc3ccccn3c(=O)c2/C=C(\C#N)C(=O)NCc2ccccc2)c1`: -1.43%. As for `N#CC1=C2SCN(CCc3ccccc3)CN2C(=O)CC1c1ccc(F)cc1` (stereo not shown), the “% Inhibition @ 10 uM” value came out at 51.6%. The same measure for `O=C(CCN1C(=O)c2ccccc2C1=O)NCC1CCCO1` (stereo not shown): -0.349%; for `N#Cc1c(C(F)(F)F)cc(-c2cccs2)nc1SCc1nc(N)nc(N2CCOCC2)n1`: 64.2%. Take `O=C(c1ccc(Oc2ccccc2)cc1)c1nc2c(n1O)CCCC2`: the “% Inhibition @ 10 uM” value came to 1.74%. In the case of `CCN(CC)C(=O)CSc1nc2c(c(C(F)(F)F)c1C#N)CCC2`, the “% Inhibition @ 10 uM” value is 5.64%.

In the case of `CCOc1cc(-c2cc(-c3ccc(N)cc3)nc(N)c2C#N)ccc1O`, the “% Inhibition @ 10 uM” value amounted to 3.26%.

Turning to `Cc1ccc2c(c1)c1nnc(S)nc1n2Cc1ccccc1`, the “% Inhibition @ 10 uM” value is given as 3.73%. `Cc1nc2c(c(C)c1CCC(=O)N1CCN(C3CCCCC3)CC1)c(=O)n(C)c(=O)n2C`: the “% Inhibition @ 10 uM” value is given as 52.7%. With `S=c1[nH]c(=S)c2c3c(sc2[nH]1)CCC3`, the “% Inhibition @ 10 uM” value amounted to 85.2%. On to `CCOC(=O)C1=C(c2ccccc2)Nc2ncnn2C1c1cccc(O)c1` (stereo not shown), for which the “% Inhibition @ 10 uM” value was determined as 3.8%. As to `Cn1nc(C(=O)NCc2cccnc2)c2c1-c1ccccc1SC2`, the “% Inhibition @ 10 uM” value came to 36.1%. Consider `Cc1nnc2c(Oc3ccc(-c4ccccc4)cc3)nc3ccccc3n12`, for which the “% Inhibition @ 10 uM” value is reported as -7.23%. Take `O=C(NCC1CCCO1)C1CCC(CNS(=O)(=O)c2cccc3nsnc23)CC1` (stereo not shown): the “% Inhibition @ 10 uM” value is reported as 4.54%.

On to `O=c1c2c3c(sc2[nH]c(=S)n1-c1ccccc1)CC1(CCCCC1)CC3`, for which the “% Inhibition @ 10 uM” value was 0.774%. Turning to `O=C1N=C(N2CCN(Cc3ccccc3)CC2)S/C1=C\c1ccccc1`, the “% Inhibition @ 10 uM” value is listed as -2.82%. For `CCCCNC(=O)CCc1nc2cccnc2n1Cc1ccccc1`, the “% Inhibition @ 10 uM” value is 3.96%. Next, `CC(C)C(=O)NC(c1ccc(Cl)cc1)c1ccc2cccnc2c1O` (stereo not shown): -8.88%; `N#Cc1c(-c2cccs2)cc(-c2ccccc2)nc1S`: 20.6%; `O=C1/C(=C/c2ccc(F)cc2)CCC1C1CCCC1` (stereo not shown): 23.4%. Next, `CCCCCCc1c(O)nc(S)nc1O`: 22.8%.

Take `Nc1ccc(NC2=C(N3CCCCC3)C(=O)c3ccccc3C2=O)cc1`: the “% Inhibition @ 10 uM” value was determined as 53.5%. Turning to `COc1ccc(NC(=O)C2=C(C)NC(=O)NC2c2ccc(C)cc2)cc1` (stereo not shown), the “% Inhibition @ 10 uM” value is on record as -2.18%. As for `CCn1c(C)cc(/C=C2/NC(=O)N(c3ccccc3)C2=O)c1C`, the “% Inhibition @ 10 uM” value came out at -2.19%. For the compound `O=C1N=C(N2CCN(C3=NC(=O)/C(=C\c4cccc(O)c4)S3)CC2)S/C1=C\c1cccc(O)c1`, the “% Inhibition @ 10 uM” value was 6%. On to `Cn1cccc1/C=C1/CCC(C2CCCC2)C1=O` (stereo not shown), for which the “% Inhibition @ 10 uM” value was -5.51%. Consider `CC(CCCC(C)(C)O)NC(C)Cc1ccc(F)cc1` (stereo not shown), for which the “% Inhibition @ 10 uM” value worked out at 4.68%. As to `COc1cc(C2=N/C(=C\c3ccc(SC)cc3)C(=O)O2)cc(OC)c1OC`, the “% Inhibition @ 10 uM” value is reported as -20.1%. As for `COc1ccccc1CNC(=O)Cn1nc(C)n2c(cc3c(OC)cccc32)c1=O`, the “% Inhibition @ 10 uM” value was -3.47%. For `COc1ccc(-c2cc(-c3ccccc3)nc(S)c2C#N)cc1`, the “% Inhibition @ 10 uM” value is 43.3%. `CCOc1ccc(C(=O)CCN(C)C)cc1`: the “% Inhibition @ 10 uM” value came to -1.25%. For the compound `Cc1sc2s[n+](CCCS(=O)(=O)O)c(C)c2c1C`, the “% Inhibition @ 10 uM” value worked out at -1.33%. On to `CCOc1ccc(-c2cn(-c3ccccc3F)c(S)n2)cc1`, for which the “% Inhibition @ 10 uM” value is given as 56.2%.

For the compound `CP(=O)(O)c1nc2ccccc2s1`, the “% Inhibition @ 10 uM” value was found to be -2.44%. Take `Sc1nc(-c2ccc3c(c2)OCO3)cn1-c1cccc(Cl)c1`: the “% Inhibition @ 10 uM” value came to 19.5%.

On to `Cc1ccc(NC(=O)CN2C(=O)S/C(=C\c3ccccc3C)C2=O)cc1`, for which the “% Inhibition @ 10 uM” value was determined as -5.4%. Take `CC(C)OCCCNC(=O)c1noc2c1COc1ccccc1-2`: the “% Inhibition @ 10 uM” value was determined as 58.6%. In the case of `COCCN1C(=O)/C(=C/c2ccccc2)S/C1=N\c1ccccc1`, the “% Inhibition @ 10 uM” value is -4.21%. Consider `Cc1ccc(-c2cc(C(F)F)n3ncc(C(=O)NC(C)c4ccccc4)c3n2)cc1` (stereo not shown), for which the “% Inhibition @ 10 uM” value is 0.778%.

With `N#Cc1c(C(F)(F)F)cc(-c2cccs2)nc1SCC(=O)N1CCCCC1`, the “% Inhibition @ 10 uM” value is given as 87%. Take `CCN(Cc1ccccc1)C(=O)c1cc2cc3cc(OC)ccc3nc2s1`: the “% Inhibition @ 10 uM” value was determined as 50.3%.

Take `O=c1oc2c3c(c(Cl)cc2c2c1CCCC2)OCN(Cc1ccco1)C3`: the “% Inhibition @ 10 uM” value is given as 4.13%. For `Cc1sc2ncn(CC(=O)NC3CCCC(C)C3C)c(=O)c2c1S(=O)(=O)N1CCC(C)CC1` (stereo not shown), the “% Inhibition @ 10 uM” value is -4.67%. As for `COc1cc(C2CC(=O)N3CN(C)CSC3=C2C#N)cc(OC)c1OC` (stereo not shown), the “% Inhibition @ 10 uM” value is 3.77%. Consider `O=c1[nH]c2sc3c(c2c(=O)n1-c1ccc(Cl)c(Cl)c1)CCC3`, for which the “% Inhibition @ 10 uM” value is recorded as -2.48%. Next, `CCOC(=O)C1=C(CN2CCC3(CC2)OCCO3)NC(=O)NC1c1cccc(OC)c1OC` (stereo not shown): 93%; `COC(=O)CSc1nc(C)c(C)c(C)c1C#N`: 4.15%. Turning to `Cc1cccc(N2C(=O)C3C4c5ccccc5C(C)(c5ccccc54)C3C2=O)c1` (stereo not shown), the “% Inhibition @ 10 uM” value is recorded as 2.6%. As to `COCCN1C(=O)/C(=C/c2ccc(C)cc2)S/C1=N\c1ccccc1`, the “% Inhibition @ 10 uM” value is on record as -11.1%. `OCCN(Cc1ccccc1)CC1CC=CCC1` (stereo not shown): the “% Inhibition @ 10 uM” value was 1.38%. `Cc1nc2ccc(S(=O)(=O)NC(C(=O)NCCc3ccccc3)C(C)C)cc2s1` (stereo not shown): the “% Inhibition @ 10 uM” value is given as -0.0115%. For the compound `Cc1cc(C(F)(F)F)c(C#N)c(S)n1`, the “% Inhibition @ 10 uM” value is reported as 82.2%. With `O=C(O)c1ccccc1NC(=O)C12CC3CC(CC(C3)C1)C2`, the “% Inhibition @ 10 uM” value was -5.44%. As to `O=C(NCCc1ccccc1)C1CCCN(S(=O)(=O)c2cccc3cccnc23)C1` (stereo not shown), the “% Inhibition @ 10 uM” value is -4.69%. The same measure for `Fc1ccccc1-n1cc(-c2ccccc2)nc1S`: 45.3%; for `O=C(c1ccccn1)c1conc1C(=O)c1ccc(Br)cc1`: 3.72%; for `C=C(C)Cn1c(C(C)NC(=O)CCC)nc2ccccc21` (stereo not shown): 1.41%.

Take `COc1ccccc1CNC(=O)c1cccc(Br)c1`: the “% Inhibition @ 10 uM” value is -4.15%. As to `Cc1nc2scc(C)n2c(=O)c1S(=O)(=O)N1CCc2ccccc2C1`, the “% Inhibition @ 10 uM” value was -0.984%.
